Assay results from ChEMBL document CHEMBL3988442, “University of Dundee, Small-Polar-MMV Screening Library” (2021).
For some of these results: Potency and affinity values are given separately.

Experiments:
Design in all cases: scale not given: direction of the effect not stated beside the values
[1] = target: Protein translocase subunit SecA (Escherichia coli (strain K12)) (UniProt P10408); experiment: Assay to Identify E. coli SecA ATPase Inhibitors; format: functional; settings: 30 µM
[2] = target: T1, Ubiquitin-activating enzyme e1, putative (Leishmania donovani (strain BPK282A1)) (UniProt E9BSI1); experiment: Leishmania donovani Ubiquitin Activating Enzyme (LdE1); format: functional; settings: 30 µM
T1 sequence (whole entry): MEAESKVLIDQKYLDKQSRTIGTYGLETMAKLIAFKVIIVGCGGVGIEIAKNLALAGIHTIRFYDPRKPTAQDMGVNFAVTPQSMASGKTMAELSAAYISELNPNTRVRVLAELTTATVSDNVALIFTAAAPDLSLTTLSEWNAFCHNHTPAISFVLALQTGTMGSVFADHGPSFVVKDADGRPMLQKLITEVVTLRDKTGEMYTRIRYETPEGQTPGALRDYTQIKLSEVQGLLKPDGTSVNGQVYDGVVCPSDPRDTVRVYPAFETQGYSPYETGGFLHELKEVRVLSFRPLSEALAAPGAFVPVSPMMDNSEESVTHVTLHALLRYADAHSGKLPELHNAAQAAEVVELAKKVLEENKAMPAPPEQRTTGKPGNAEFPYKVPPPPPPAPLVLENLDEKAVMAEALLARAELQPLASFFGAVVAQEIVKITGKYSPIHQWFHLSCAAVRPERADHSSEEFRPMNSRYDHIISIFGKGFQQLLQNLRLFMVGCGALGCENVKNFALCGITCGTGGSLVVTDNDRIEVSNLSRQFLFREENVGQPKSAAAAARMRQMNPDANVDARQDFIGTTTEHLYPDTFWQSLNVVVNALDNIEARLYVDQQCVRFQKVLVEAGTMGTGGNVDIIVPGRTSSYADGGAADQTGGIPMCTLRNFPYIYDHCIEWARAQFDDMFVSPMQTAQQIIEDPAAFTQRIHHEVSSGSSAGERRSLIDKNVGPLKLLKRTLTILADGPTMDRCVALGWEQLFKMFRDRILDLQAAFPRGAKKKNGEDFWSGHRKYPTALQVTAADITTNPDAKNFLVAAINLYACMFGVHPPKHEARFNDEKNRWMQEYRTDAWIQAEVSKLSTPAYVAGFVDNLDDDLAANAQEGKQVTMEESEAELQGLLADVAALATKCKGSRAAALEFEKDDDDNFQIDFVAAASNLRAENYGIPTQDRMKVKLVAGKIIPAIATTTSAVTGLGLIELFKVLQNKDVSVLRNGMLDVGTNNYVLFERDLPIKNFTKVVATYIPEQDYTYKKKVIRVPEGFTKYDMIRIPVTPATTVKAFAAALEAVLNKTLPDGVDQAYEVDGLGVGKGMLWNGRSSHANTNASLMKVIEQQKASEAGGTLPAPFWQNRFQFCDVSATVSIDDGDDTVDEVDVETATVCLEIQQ

[3] = target: AMP-activated protein kinase, AMPK (Homo sapiens) (UniProt P54646+O43741+P54619+Q9UGJ0+Q9Y478+Q13131+Q9UGI9); experiment: AMP-dependent Kinase enzyme assay. An in vitro enzyme assay that detects ADP turnover that is directly proportional to AMPK activity. This uses naive AMPK that is activated during the assay with MK-8722; format: functional; settings: 30 µM
[4] = target: Sialic acid-binding Ig-like lectin 9 (Homo sapiens) (UniProt Q9Y336); experiment: Hs-Siglec9 ALPHAscreen SOP 20170721; settings: 10 µM
Trypanosoma cruzi = experiment: Trypanosoma cruzi phosphomannomutase and mannose-1-phosphate guanylyltransferase assay; format: functional; settings: 10 µM
[5] = target: T2, Arginase-2, mitochondrial (Homo sapiens) (UniProt P78540); experiment: in vitro enzyme assay to detect the production of urea directly proportional to the activity of Arginase II; format: functional; settings: 33.3 µM; further: in the data most compounds retested in dose-response had high values
T2 sequence (whole entry): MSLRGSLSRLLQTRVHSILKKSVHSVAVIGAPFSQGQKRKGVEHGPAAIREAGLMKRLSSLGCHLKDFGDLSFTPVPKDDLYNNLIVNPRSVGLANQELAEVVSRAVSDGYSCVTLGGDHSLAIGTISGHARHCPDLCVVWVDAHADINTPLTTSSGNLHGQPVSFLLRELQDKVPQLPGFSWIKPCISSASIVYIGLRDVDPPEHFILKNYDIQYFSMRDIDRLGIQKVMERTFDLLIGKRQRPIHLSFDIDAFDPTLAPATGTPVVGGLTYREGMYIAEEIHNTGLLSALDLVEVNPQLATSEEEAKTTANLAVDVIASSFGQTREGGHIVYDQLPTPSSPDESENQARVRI

[6] = target: T3, Proteasome subunit beta (Trypanosoma cruzi) (UniProt O96673); experiment: Trypanosoma cruzi proteasome chymotrypsin-like activity (TcProtChymo) assay.; further: in the data most compounds retested in dose-response had high values; format: functional; settings: 9.37 µM
T3 sequence (whole entry): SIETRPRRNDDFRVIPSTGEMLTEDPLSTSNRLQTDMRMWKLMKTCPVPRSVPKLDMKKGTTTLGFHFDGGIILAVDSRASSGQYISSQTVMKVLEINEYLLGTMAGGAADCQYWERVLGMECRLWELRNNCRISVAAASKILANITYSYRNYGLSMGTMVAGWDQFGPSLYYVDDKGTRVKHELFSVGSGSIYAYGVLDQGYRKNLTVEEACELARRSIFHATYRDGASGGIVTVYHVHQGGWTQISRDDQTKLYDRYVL

Homo sapiens = species: Homo sapiens; experiment: To identify inhibition of the IFN signalling (Jak-Stat) pathway via expression of an eGFP reporter gene under the control of an IFN-stimulated response element (ISRE) containing MxA promoter.; format: functional; settings: 30 µM
[7] = target: T4, Tyrosyl-tRNA synthetase, putative (Trypanosoma cruzi (strain CL Brener)) (UniProt Q4DSP6); experiment: Trypanosoma cruzi tyrosyl tRNA synthetase (TcYRS) _High Tyrosine SOP; format: functional; settings: 30 µM; further: in the data most compounds retested in dose-response had high values
T4 sequence (whole entry): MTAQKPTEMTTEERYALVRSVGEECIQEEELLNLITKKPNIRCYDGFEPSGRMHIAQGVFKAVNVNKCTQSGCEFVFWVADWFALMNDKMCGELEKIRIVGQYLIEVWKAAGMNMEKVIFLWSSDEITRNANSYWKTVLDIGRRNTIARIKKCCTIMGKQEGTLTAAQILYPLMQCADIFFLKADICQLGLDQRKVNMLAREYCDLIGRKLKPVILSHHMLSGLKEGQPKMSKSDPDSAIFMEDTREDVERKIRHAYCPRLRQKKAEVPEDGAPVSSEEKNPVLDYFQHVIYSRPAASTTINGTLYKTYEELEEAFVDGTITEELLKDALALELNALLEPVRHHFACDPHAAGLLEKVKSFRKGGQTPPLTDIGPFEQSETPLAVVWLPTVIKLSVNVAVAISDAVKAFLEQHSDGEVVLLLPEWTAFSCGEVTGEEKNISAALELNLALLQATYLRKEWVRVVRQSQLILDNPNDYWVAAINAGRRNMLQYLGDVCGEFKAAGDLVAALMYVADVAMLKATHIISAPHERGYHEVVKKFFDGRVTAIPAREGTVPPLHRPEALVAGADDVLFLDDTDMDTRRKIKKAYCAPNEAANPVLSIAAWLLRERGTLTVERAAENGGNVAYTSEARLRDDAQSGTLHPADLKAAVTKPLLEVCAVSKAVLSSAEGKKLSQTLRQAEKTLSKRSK

[8] = target: T4, Tyrosyl-tRNA synthetase, putative (Trypanosoma cruzi (strain CL Brener)); experiment: Trypanosoma cruzi tyrosyl tRNA synthetase (TcYRS) SOP; format: functional; settings: 30 µM
[9] = target: Chromo domain-containing protein 1 (Saccharomyces cerevisiae (strain ATCC 204508 / S288c) (Baker's yeast)) (UniProt P32657); experiment: ScCHD-1 Enzyme Inhibition Assay; format: functional; settings: 30 µM; further: in the data most compounds retested in dose-response had high values
Chain of Chromo domain-containing protein 1 (Saccharomyces cerevisiae (strain ATCC 204508 / S288c) (Baker's yeast)) (P32657 whole entry, the tested form may be a part): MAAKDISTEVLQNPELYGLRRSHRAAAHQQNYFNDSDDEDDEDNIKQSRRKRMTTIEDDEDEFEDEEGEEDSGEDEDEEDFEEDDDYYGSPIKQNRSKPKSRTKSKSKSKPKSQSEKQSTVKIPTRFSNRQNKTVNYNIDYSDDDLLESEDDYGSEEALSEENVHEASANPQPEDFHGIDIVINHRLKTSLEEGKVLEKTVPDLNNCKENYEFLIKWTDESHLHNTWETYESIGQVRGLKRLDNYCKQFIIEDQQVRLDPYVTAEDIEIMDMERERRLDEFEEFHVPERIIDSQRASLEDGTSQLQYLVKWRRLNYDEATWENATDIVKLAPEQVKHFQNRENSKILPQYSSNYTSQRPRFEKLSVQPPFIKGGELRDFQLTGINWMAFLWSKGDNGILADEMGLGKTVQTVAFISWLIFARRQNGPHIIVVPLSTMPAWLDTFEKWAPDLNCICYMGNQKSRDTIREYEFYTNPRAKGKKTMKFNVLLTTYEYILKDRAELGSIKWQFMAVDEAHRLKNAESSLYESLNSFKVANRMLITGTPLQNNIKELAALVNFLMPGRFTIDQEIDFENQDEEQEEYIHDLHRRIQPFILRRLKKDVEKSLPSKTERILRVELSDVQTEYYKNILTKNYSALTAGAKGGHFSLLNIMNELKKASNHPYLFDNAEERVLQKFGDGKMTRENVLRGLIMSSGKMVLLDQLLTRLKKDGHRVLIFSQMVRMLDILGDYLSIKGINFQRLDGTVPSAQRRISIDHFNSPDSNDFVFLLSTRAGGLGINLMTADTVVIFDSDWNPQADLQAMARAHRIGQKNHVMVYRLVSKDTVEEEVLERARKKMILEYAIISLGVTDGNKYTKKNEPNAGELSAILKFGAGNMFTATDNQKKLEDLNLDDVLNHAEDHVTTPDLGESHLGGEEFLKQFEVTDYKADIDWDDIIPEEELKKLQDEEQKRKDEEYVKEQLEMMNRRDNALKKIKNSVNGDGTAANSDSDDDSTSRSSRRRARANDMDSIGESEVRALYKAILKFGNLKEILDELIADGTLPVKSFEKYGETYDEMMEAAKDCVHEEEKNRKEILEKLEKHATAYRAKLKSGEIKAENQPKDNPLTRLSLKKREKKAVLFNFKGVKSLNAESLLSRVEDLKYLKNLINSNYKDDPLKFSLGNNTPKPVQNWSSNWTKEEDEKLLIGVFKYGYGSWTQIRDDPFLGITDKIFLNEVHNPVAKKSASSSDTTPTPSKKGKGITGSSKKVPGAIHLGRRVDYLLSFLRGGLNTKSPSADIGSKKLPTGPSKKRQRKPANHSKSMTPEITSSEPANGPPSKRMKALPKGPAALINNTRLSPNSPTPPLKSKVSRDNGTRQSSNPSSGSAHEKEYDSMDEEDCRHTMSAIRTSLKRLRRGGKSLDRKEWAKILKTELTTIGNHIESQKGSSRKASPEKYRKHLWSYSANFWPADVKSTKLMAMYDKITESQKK

Chain of Sialic acid-binding Ig-like lectin 9 (Homo sapiens) (Q9Y336 whole entry): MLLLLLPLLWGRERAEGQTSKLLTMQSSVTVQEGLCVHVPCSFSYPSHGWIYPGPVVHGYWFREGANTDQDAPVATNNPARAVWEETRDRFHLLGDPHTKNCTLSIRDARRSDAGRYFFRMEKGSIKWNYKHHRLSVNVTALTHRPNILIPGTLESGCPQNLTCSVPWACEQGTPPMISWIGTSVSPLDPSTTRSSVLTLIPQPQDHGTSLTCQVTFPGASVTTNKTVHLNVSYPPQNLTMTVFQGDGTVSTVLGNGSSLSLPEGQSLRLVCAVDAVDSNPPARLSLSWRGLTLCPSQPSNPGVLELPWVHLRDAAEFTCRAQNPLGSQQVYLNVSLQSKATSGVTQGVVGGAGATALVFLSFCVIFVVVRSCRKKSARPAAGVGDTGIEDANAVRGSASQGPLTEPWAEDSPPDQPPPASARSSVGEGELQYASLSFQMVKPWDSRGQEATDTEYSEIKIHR
Chain of Protein translocase subunit SecA (Escherichia coli (strain K12)) (P10408 whole entry): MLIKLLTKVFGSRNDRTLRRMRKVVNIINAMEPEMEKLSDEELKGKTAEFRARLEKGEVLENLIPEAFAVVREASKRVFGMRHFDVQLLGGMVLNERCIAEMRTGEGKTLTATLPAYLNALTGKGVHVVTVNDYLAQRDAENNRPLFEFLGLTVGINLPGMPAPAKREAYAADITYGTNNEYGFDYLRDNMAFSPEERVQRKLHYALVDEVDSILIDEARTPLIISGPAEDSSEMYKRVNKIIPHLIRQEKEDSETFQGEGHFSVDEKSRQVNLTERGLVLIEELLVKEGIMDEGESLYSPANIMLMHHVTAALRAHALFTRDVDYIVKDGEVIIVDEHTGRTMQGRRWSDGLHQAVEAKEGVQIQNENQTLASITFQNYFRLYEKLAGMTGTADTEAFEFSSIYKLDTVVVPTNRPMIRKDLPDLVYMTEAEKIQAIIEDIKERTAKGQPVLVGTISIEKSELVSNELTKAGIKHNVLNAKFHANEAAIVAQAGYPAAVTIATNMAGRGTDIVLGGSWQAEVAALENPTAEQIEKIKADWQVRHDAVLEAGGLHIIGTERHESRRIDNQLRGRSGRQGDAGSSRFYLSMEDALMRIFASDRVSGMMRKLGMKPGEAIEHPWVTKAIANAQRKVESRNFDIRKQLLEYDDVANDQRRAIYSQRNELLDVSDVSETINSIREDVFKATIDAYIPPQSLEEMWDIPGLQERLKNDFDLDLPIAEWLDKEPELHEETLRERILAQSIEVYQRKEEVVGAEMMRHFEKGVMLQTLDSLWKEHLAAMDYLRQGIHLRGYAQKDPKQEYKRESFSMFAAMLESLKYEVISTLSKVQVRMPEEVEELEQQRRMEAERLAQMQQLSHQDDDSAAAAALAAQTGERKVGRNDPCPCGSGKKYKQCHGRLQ

CCN(CC)CC(=O)NCCc1csc(N2CCCC2)n1
Percent Effect [1]: -3.47%
Percent Effect [2]: -2.67%
Percent Effect [3]: -4.85%
Percent Effect [4]: -0.334%
Percent Effect (Trypanosoma cruzi): -2.24%
Percent Effect [5]: -1.04%
Percent Effect [6]: 5.41%
Percent Effect (Homo sapiens): 5.85%
Percent Effect [7]: -0.546%
Percent Effect [8]: -1.24%
Percent Effect [9]: 6.78%

O=C1NCCN1C1CCN(Cc2nc(-c3ccoc3)no2)CC1
Percent Effect [1]: -1.17%
Percent Effect [2]: 5.2%
Percent Effect [3]: 2.43%
Percent Effect [4]: 5.09%
Percent Effect (Trypanosoma cruzi): 3.56%
Percent Effect [5]: -2.85%
Percent Effect [6]: 4.56%
Percent Effect (Homo sapiens): -2.53%
Percent Effect [7]: 0.971%
Percent Effect [8]: 12.2%
Percent Effect [9]: -2.45%

c1nc(CCC2CCCN2)cc(N2CCCOCC2)n1 (stereo unspecified)
Percent Effect [1]: -4.1%
Percent Effect [2]: 9.46%
Percent Effect [3]: 11.8%
Percent Effect [4]: -4.56%
Percent Effect (Trypanosoma cruzi): -6.13%
Percent Effect [5]: -3.02%
Percent Effect [6]: 9.36%
Percent Effect (Homo sapiens): 10.3%
Percent Effect [7]: 3.23%
Percent Effect [8]: 6.49%
Percent Effect [9]: -5.74%

CC1CCCCN1c1nc2c(c(=O)[nH]1)CCN(Cc1cccnc1)C2 (stereo unspecified)
Percent Effect [1]: -3.13%
Percent Effect [2]: 12.2%
Percent Effect [3]: 6.19%
Percent Effect [4]: 3.8%
Percent Effect (Trypanosoma cruzi): 0.79%
Percent Effect [5]: 2.09%
Percent Effect [6]: 9.36%
Percent Effect (Homo sapiens): 2.99%
Percent Effect [7]: 3.23%
Percent Effect [8]: 14.3%
Percent Effect [9]: -18.2%

Cc1ccc(CC(=O)NC(C)C(=O)N2CCS(=O)(=O)CC2)cc1 (stereo unspecified)
Percent Effect [1]: -6.49%
Percent Effect [2]: 0%
Percent Effect [3]: -3.26%
Percent Effect [4]: 4.88%
Percent Effect (Trypanosoma cruzi): -2.9%
Percent Effect [5]: -1.91%
Percent Effect [6]: 10.2%
Percent Effect (Homo sapiens): 1.44%
Percent Effect [7]: 3.7%
Percent Effect [8]: 2.44%
Percent Effect [9]: -3.12%

Cc1nccc(-c2cccc(NCC(=O)N3CCNC3=O)c2)n1
Percent Effect [1]: -3.58%
Percent Effect [2]: 21.1%
Percent Effect [3]: -11.7%
Percent Effect [4]: 0.813%
Percent Effect (Trypanosoma cruzi): 6.82%
Percent Effect [5]: -1.44%
Percent Effect [6]: 11.2%
Percent Effect (Homo sapiens): 16.4%
Percent Effect [7]: 10.3%
Percent Effect [8]: 28.4%
Percent Effect [9]: -9.15%

Cc1cc(CN2CC[C@H]3C(=O)N(c4ccccc4)CCO[C@H]3C2)no1
Percent Effect [1]: -3.31%
Percent Effect [2]: 21.3%
Percent Effect [3]: 1.48%
Percent Effect [4]: -6.56%
Percent Effect (Trypanosoma cruzi): -4.92%
Percent Effect [5]: -2.1%
Percent Effect [6]: 8.37%
Percent Effect (Homo sapiens): 19.1%
Percent Effect [7]: 2.13%
Percent Effect [8]: 11.5%
Percent Effect [9]: -1.25%

NC(=O)CN1CC2(CCC1=O)CCN(Cc1cc(F)ccc1Cl)CC2
Percent Effect [1]: -3.36%
Percent Effect [2]: 16%
Percent Effect [3]: -3.98%
Percent Effect [4]: 13.3%
Percent Effect (Trypanosoma cruzi): 7.5%
Percent Effect [5]: 5.73%
Percent Effect [6]: 18%
Percent Effect (Homo sapiens): 8.19%
Percent Effect [7]: 3.83%
Percent Effect [8]: 18.5%
Percent Effect [9]: -5.6%

Cc1nc(Nc2ncccn2)cc(C2CCCN2C2CCOCC2)n1 (stereo unspecified)
Percent Effect [1]: -5.08%
Percent Effect [2]: 6.76%
Percent Effect [3]: 3.91%
Percent Effect [4]: 3.68%
Percent Effect (Trypanosoma cruzi): 0.593%
Percent Effect [5]: -3.48%
Percent Effect [6]: -1.72%
Percent Effect (Homo sapiens): 13.7%
Percent Effect [7]: 9.68%
Percent Effect [8]: 11.7%
Percent Effect [9]: -3.64%

c1ccc2sc(CN3CCOC(Cn4cccn4)C3)nc2c1 (stereo unspecified)
Percent Effect [1]: -6.08%
Percent Effect [2]: 5.41%
Percent Effect [3]: -3.49%
Percent Effect [4]: 1.12%
Percent Effect (Trypanosoma cruzi): -4.06%
Percent Effect [5]: -2%
Percent Effect [6]: 0%
Percent Effect (Homo sapiens): 24.4%
Percent Effect [7]: -0.493%
Percent Effect [8]: -8.64%
Percent Effect [9]: -0.731%

NC(=O)c1cc(C2CCCN(C(=O)CCc3ccsc3)C2)n[nH]1 (stereo unspecified)
Percent Effect [1]: -9.05%
Percent Effect [2]: 5.2%
Percent Effect [3]: 5.08%
Percent Effect [4]: -5.24%
Percent Effect (Trypanosoma cruzi): -5.43%
Percent Effect [5]: -1.78%
Percent Effect [6]: -5.57%
Percent Effect (Homo sapiens): 30.9%
Percent Effect [7]: 3.88%
Percent Effect [8]: 7.32%
Percent Effect [9]: -4.93%
